# Experimental data as given in PubChem BioAssay (NCI).
# The panel holds about 83,000 compounds, 20% with a hit somewhere; the sample as a whole holds those more often.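 Treatment: one concentration, 48 hours, 96-well format. Scoring: percent growth, with anything below 10 considered active.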 A number with no mark means an inactive call. Active and inactive are the calls of the source.
# How the values were obtained:
# Experiment in all cases: NCI-60 one-dose screen, 48 h (100 = growth as untreated, 0 = no growth, -100 = all killed)
# NCI-H23 lung = conditions: 10 µM unless noted
# NCI-H226 lung = conditions: 10 µM unless noted
# NCI-H322M lung = conditions: 10 µM unless noted
# HOP-62 NSCLC = conditions: 10 µM unless noted
# NCI-H460 lung = conditions: 10 µM unless noted
# HOP-92 NSCLC = conditions: 10 µM unless noted
# NCI-H522 lung = conditions: 10 µM unless noted
# A549/ATCC NSCLC = conditions: 10 µM unless noted
# 786-0 renal = conditions: 10 µM unless noted
# COLO 205 colon = conditions: 10 µM unless noted
# DU-145 prostate = conditions: 10 µM unless noted
# K-562 leukemia = conditions: 10 µM unless noted
# MALME-3M melanoma = conditions: 10 µM unless noted
# MDA-MB-231 breast = conditions: 10 µM unless noted
# RXF 393 renal = conditions: 10 µM unless noted
# SF-268 CNS = conditions: 10 µM unless noted
# SF-295 CNS = conditions: 10 µM unless noted
# SF-539 CNS = conditions: 10 µM unless noted
# UACC-257 melanoma = conditions: 10 µM
# M14 melanoma = conditions: 10 µM unless noted
SMILES,growth (NCI-H23 lung),growth (NCI-H226 lung),growth (NCI-H322M lung),growth (HOP-62 NSCLC),growth (NCI-H460 lung),growth (HOP-92 NSCLC),growth (NCI-H522 lung),growth (A549/ATCC NSCLC),growth (786-0 renal),growth (COLO 205 colon),growth (DU-145 prostate) [%],growth (K-562 leukemia),growth (MALME-3M melanoma),growth (MDA-MB-231 breast),growth (RXF 393 renal),growth (SF-268 CNS),growth (SF-295 CNS),growth (SF-539 CNS),growth (UACC-257 melanoma),growth (M14 melanoma)
O=c1oc2cc(OS(=O)(=O)c3ccccc3)c(Cl)cc2c2c1CCCCCC2,80.1%,81.7%,95.4%,118%,96.1%,65.7%,73.2%,88.2%,87.7%,94.4%,93.6,84.9%,106%,89.4%,90.8%,100%,92.6%,78.4%,92.8%,80.3%
Cc1cc2c(c(=O)o1)C(c1ccc(OC(=O)N3CCOCC3)cc1)C(C#N)=C(N)O2 (stereo not given),97.4%,104%,93.1%,89.6%,107%,113%,98.9%,100%,99.2%,118%,112,98.6%,126%,116%,114%,114%,100%,96.5%,98.2%,110%
COc1ccc(C(=O)/C=C/c2ccc(/C=C/c3cc(OC)c(OC)c(OC)c3)cc2)cc1,43.5%,72.4%,64.8%,71%,59.6%,51.9%,5.55% (active),36.3%,67.7%,68.1%,68.4,14.4%,66.8%,76.8%,71.3%,66.2%,57.9%,86.3%,72.5%,67%
O=c1c2cccc3c(Nc4ccc(F)cc4)ccc(c32)c2nc3ccccc3n12,83.8%,92.7%,67.8%,87.5%,77.9%,53.2%,82%,96.1%,97.5%,84.5%,95.5,89.5%,94.1%,70.9%,98%,95.3%,109%,83.8%,86.2%,96.7%
N#CC1=C(N)OC2=C(C(=O)CCC2)C1c1ccco1 (stereo not given),97.1%,103%,99.1%,91.3%,110%,106%,92.7%,101%,101%,110%,108,98.6%,113%,113%,114%,114%,108%,97.5%,102%,104%
Cc1cccc(NC(=O)c2sc3nc4c(cc3c2N)CCCC4)c1,65%,64.8%,37.2%,37.8%,27.6%,56.5%,24.5%,31.5%,59.8%,26.9%,45.6,17.8%,24.9%,60.9%,63.8%,51.5%,54.5%,48.5%,46.3%,30.3%
CC(=O)OC[Si](C)(C)c1ccccc1,112%,95.9%,109%,110%,103%,92.1%,103%,95.8%,96.9%,117%,113,102%,110%,105%,107%,103%,91.6%,96.2%,92.3%,97.8%
COc1ccc(-c2nc3sccn3c2-c2ccnc(NCCNS(=O)(=O)c3ccc(C(F)(F)F)cc3)n2)cc1,15.5%,4.55% (active),37.1%,46.1%,15.4%,13.4%,-1.01% (active),18.9%,18.4%,0.693% (active),15.8,6.19% (active),8.25% (active),16%,18.5%,0.178% (active),-28.5% (active),0.637% (active),13.3%,10.1%
COc1ccc(-c2nc3sccn3c2-c2ccnc(NCCCNS(=O)(=O)c3ccc(C)cc3)n2)cc1,26.6%,13.7%,65%,86.5%,40%,67.5%,21.4%,38.8%,43.6%,11.5%,34.1,19.9%,54.7%,23.5%,34.6%,38.1%,21.4%,56.9%,40%,23.2%
COc1cc(Cn2c(SCCC(=O)Nc3ccc(F)cc3)nc3ccccc3c2=O)cc(OC)c1OC,90.5%,79%,81.1%,82.7%,96.8%,55.1%,53.8%,83.5%,90.5%,95.8%,101,70.8%,91.7%,65.9%,74.3%,80.9%,88.2%,84.2%,93.2%,93%
COc1cc(C(=O)OCCCCCCCCCCC[P+](c2ccccc2)(c2ccccc2)c2ccccc2)ccc1O,-18.2% (active),27.9%,1.65% (active),-83.8% (active),-10.6% (active),-49.5% (active),-50.3% (active),-8.01% (active),5.62% (active),-84.1% (active),10.6,-37.8% (active),-77.4% (active),-69.4% (active),-53.4% (active),-74.3% (active),-31.9% (active),-57.3% (active),-21.6% (active),-24.5% (active)
COc1cccc(NC(=O)c2sc3nc4c(cc3c2N)CCCC4)c1,32.3%,57.2%,38.9%,27.7%,12%,43.6%,4.31% (active),17.4%,34.3%,49.2%,13,12.2%,17%,51.9%,7.62% (active),49.5%,35.4%,-12.8% (active),64.5%,16.6%
